Measurements as given in PubChem BioAssay.
For part of these data: Results with a measured potency or affinity are listed apart. The source made the active and inactive calls.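 How the source made its calls, unless noted: active means calcium signal cut by more than 3 SD below the full-agonist control yet still positive, in both repeats and the earlier primary screen; inactive means the rest.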

Columns and labels:
[1] = tested on: TRPC4 beta (transient receptor potential cation channel C4), mouse; assay: activators of mouse TRPC4 channel, confirmation, cell-based, Fluo4 calcium, HEK293 TRPC4beta/mu-opioid, duplicates, 10 µM (AID 2426;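 active means fluorescence ratio normalized to control raised more than 50% in primary screen plus both repeat runs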;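 on activation: percent rise of integrated ratio over buffer wells lacking compound which define 0%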); conditions: Fluo4 calcium fluorescence, at 10 µM; active compounds read high
[2] = tested on: transient receptor potential cation channel C4 beta (TRPC4), mouse; assay: activators of mouse TRPC4 channel, confirmation, cell-based, second round, Fluo4, HEK293 TRPC4beta/mu-opioid, 1 µM (AID 2461;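 active means primary screen active and over 50% activation in each of two duplicate runs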); conditions: Fluo4 calcium fluorescence, at 1 µM; active compounds read high
[3] = tested on: TRPC4 (transient receptor potential cation channel C4 beta), mouse; assay: positive allosteric modulators of mouse TRPC4, confirmation, cell-based, second round, Fluo-4, HEK293 TRPC4beta/mu-opioid, 1 µM (AID 2554;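 active means primary screen hit whose fluorescence ratio, in both repeats, exceeds the weak agonist control mean by 3 SD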); conditions: DAMGO EC20, Fluo-4 calcium flux, at 1 µM; active compounds read high
[4] = tested on: TRPC4 beta (transient receptor potential cation channel C4), mouse; assay: positive allosteric modulators of mouse TRPC4, confirmation, cell-based, Fluo-4, HEK293 TRPC4beta/mu-opioid (AID 2555;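 active means primary screen hit whose calcium fluorescence ratio, in both repeats, exceeds the weak agonist control mean by 3 SD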); conditions: DAMGO EC20, Fluo-4 calcium flux, at 10 µM; active compounds read high
[5] = biological target: Short transient receptor potential channel 4 (Mus musculus) (UniProt Q9QUQ5); assay: inhibitors of mouse TRPC4 channel, confirmation, cell-based, Fluo4, HEK293 TRPC4beta/mu-opioid (AID 2636); conditions: DAMGO, Fluo4 calcium flux, at 10 µM; active compounds read high
Chain of Short transient receptor potential channel 4 (Mus musculus) (Q9QUQ5 whole entry, looked up): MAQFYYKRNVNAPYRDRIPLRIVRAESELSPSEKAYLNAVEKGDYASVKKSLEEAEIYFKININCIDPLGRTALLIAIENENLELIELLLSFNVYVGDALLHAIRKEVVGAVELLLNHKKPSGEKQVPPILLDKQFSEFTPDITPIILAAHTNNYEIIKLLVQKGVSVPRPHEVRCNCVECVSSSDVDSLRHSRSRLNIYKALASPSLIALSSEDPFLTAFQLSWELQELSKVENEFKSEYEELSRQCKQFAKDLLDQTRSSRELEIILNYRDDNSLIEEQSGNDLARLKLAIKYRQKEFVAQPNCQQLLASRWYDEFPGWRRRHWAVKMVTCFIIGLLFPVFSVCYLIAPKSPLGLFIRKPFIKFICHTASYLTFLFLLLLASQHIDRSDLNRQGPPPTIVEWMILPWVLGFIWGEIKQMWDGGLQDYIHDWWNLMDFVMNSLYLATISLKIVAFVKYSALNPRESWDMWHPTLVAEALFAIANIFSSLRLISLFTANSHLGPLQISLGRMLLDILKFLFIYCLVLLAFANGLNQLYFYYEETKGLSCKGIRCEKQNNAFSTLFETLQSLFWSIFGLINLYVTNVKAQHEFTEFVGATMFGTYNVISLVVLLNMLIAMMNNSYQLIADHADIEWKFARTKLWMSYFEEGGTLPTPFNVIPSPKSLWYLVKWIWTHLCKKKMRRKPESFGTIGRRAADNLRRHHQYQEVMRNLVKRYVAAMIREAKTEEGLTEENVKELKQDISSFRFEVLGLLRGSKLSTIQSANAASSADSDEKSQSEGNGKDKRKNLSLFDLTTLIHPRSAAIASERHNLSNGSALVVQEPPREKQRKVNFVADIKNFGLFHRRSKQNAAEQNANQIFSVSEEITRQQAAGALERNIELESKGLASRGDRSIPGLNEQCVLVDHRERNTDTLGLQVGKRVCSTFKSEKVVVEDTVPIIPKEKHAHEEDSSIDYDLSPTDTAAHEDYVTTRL

[6] = biological target: Short transient receptor potential channel 4 (Mus musculus) (UniProt Q9QUQ5); assay: inhibitors of mouse TRPC4 channel, confirmation, cell-based, second round, Fluo4, HEK293 TRPC4beta/mu-opioid, 1 µM (AID 2637;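 active means calcium signal ratio cut to more than 3 SD under the fully stimulated control mean yet still positive, in both repeats and the primary screen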;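 on inhibition: percent of integrated ratio relative to wells lacking test compound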); conditions: Fluo4 calcium flux, DAMGO, at 1 µM; active compounds read high
[7] = biological target: Short transient receptor potential channel 4 (Mus musculus) (UniProt Q9QUQ5); assay: mouse TRPC4 channel activators, dose response, cell-based, HEK293 TRPC4/mu-opioid, Fluo-4 calcium (AID 434937;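 active means primary screen activator hit with a dose response curve and TRPC4 channel activation at any tested dose; inactive means no activation, no dose response, or not a primary hit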)
[8] = biological target: Short transient receptor potential channel 4 (Mus musculus) (UniProt Q9QUQ5); assay: TRPC4 positive allosteric modulators, dose response, cell-based, HEK293 TRPC4/mu-opioid, Fluo-4 calcium, EC20 DAMGO (AID 434941;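 active means earlier screen potentiator hit that boosts the TRPC4 ion channel at some dose, with a dose response; inactive means no potentiation, no dose response, or not a prior hit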;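 further: calcium entry triggered by an EC20 dose of DAMGO at the co-expressed mu-opioid receptor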)
[9] = biological target: Short transient receptor potential channel 4 (Mus musculus) (UniProt Q9QUQ5); assay: mouse TRPC4 channel inhibitors, dose response, cell-based, HEK293 TRPC4/mu-opioid, Fluo-4 calcium (AID 434942;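 active means primary screen inhibitor hit that blocks the TRPC4 channel at some tested dose, yielding a dose curve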)
[10] = biological target: Short transient receptor potential channel 6 (Mus musculus) (UniProt Q61143); assay: inhibition of mouse TRPC6 channel, confirmation, selectivity assay for TRPC4 inhibitor project, cell-based, HEK293, membrane potential dye, duplicate (AID 434948;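 active means active in primary screen and both duplicates, each dropping signal beyond three positive-control SD with fluorescence still positive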); conditions: HEK293 TRPC6, membrane potential dye fluorescence, at 10 µM, stimulated with maximal-effect acetylcholine; active compounds read high
Chain of Short transient receptor potential channel 6 (Mus musculus) (Q61143 whole entry, looked up): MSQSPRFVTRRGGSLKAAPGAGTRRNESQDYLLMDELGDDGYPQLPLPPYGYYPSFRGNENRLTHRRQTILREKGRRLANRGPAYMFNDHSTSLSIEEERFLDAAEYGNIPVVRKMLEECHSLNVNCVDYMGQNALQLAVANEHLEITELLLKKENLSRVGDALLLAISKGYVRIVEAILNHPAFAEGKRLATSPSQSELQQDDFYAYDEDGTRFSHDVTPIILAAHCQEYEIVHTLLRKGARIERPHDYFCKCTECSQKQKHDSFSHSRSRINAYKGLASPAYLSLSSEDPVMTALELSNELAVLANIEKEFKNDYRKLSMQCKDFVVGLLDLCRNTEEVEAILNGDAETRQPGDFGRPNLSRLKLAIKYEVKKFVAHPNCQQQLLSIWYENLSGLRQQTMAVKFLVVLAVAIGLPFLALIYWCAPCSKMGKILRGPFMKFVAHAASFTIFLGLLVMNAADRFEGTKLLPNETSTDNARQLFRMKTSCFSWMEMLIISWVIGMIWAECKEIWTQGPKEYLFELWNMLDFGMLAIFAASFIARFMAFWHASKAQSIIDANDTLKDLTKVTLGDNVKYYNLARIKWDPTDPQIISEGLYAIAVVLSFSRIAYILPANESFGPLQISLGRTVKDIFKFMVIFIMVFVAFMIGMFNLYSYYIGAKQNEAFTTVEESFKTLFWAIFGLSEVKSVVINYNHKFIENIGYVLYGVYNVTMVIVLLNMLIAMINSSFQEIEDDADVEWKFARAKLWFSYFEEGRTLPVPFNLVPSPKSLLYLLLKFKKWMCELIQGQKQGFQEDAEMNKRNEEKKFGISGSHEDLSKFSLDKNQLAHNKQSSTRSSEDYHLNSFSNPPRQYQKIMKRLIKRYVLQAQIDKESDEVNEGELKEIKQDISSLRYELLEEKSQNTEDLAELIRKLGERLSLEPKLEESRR

[11] = biological target: Short transient receptor potential channel 6 (Mus musculus) (UniProt Q61143); assay: activation of mouse TRPC6 channel, confirmation, selectivity assay for TRPC4 activator project, cell-based, HEK293, membrane potential dye, duplicate (AID 434950;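 active means membrane potential signal rise above negative control mean plus 3 SD in both duplicates, also active in the earlier TRPC4 screen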); conditions: HEK293 TRPC6, membrane potential fluorescence, at 10 µM; active compounds read high
[12] = biological target: Short transient receptor potential channel 6 (Mus musculus) (UniProt Q61143); assay: TRPC6 potentiation by TRPC4 potentiator hits, confirmation, selectivity assay for TRPC4 potentiator project, HEK293 cells, membrane potential dye, duplicate (AID 434952;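 active means compound raising the membrane signal above positive-control mean plus 3 SD in both repeats, and a primary screen hit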); conditions: HEK293 TRPC6, membrane potential dye fluorescence, at 10 µM, maximal acetylcholine added after compound; active compounds read high
[13] = biological target: Short transient receptor potential channel 4 (Mus musculus) (UniProt Q9QUQ5); assay: calcium flux activators in TRPC4/5HT1a cells, counter-screen for TRPC4 activator project, cell-based, second counter screen, HEK293 TRPC4/5HT1a, Fluo-4 (AID 434977;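 active means calcium signal rise above buffer-control mean plus 5 SD in both duplicates, and also a hit in the primary screen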); conditions: Fluo-4 calcium flux, at 10 µM; active compounds read high
[14] = calcium flux inhibitors in TRPC4/5HT1a cells, confirmation, counter-screen for TRPC4 inhibitor project, cell-based, second counter screen, HEK293 TRPC4/5HT1a, Fluo-4 (AID 434978;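 active means primary screen active whose calcium signal fell more than 3 SD beyond the full-serotonin control mean in both duplicate plates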;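 further: serotonin given first at submaximal then at maximal dose after compound preincubation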); conditions: Fluo-4 calcium flux, at 10 µM, serotonin added to trigger calcium flux; active compounds read high
[15] = tested on: TRPC4 (mouse), co-expressed with 5HT1a in HEK293; assay: calcium flux potentiators in TRPC4/5HT1a cells, confirmation, counter-screen for TRPC4 potentiator project, cell-based, second counter screen, HEK293 TRPC4/5HT1a, Fluo-4 (AID 434979;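 active means signal rise over 3 SD above mean of control wells given weak agonist, in both repeats and first screen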); conditions: Fluo-4 calcium flux, at 10 µM, serotonin added at its EC20 dose; active compounds read high
[16] = calcium flux activation in mu-opioid HEK293 cells, confirmation, counter-screen for TRPC4 activator project, cell-based, HEK293 mu-opioid receptor line (AID 449723;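 active means hit in primary screen, with calcium signal over 5 SD above buffer well mean in both duplicates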;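 further: counter screen cells carry the mu-opioid receptor alone and lack TRPC4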); conditions: Fluo-4 calcium fluorescence, at 10 µM; active compounds read high
[17] = calcium flux enhancement in mu-opioid HEK293 cells, confirmation, counter-screen for TRPC4 allosteric potentiator project, cell-based, HEK293 mu-opioid receptor line (AID 449724;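 active means calcium signal rise more than 3 SD above the low-dose agonist control mean, in both duplicate plates and the primary screen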); conditions: Fluo-4 calcium flux, at 10 µM, compound added before EC20 DAMGO stimulus; active compounds read high

CCCCNC(=O)/C(C#N)=C/c1ccc(F)cc1F
active: potentiation [4] 9%
inactive: outcome [1] | outcome [2] | outcome [3] | outcome [5] | outcome [6] | outcome [7] | outcome [8] | outcome [9] | outcome [10] | outcome [11] | outcome [12] | outcome [13] | outcome [14] | outcome [15] | outcome [16] | outcome [17]

COc1ccccc1OCC(=O)Nc1ccc(Cl)cc1
active: inhibition [5] 52% | inhibition [6] 41%
inactive: outcome [1] | outcome [2] | outcome [3] | outcome [4] | outcome [7] | outcome [8] | outcome [9] | outcome [10] | outcome [11] | outcome [12] | outcome [13] | outcome [14] | outcome [15] | outcome [16] | outcome [17]

CCCn1nc(C(=O)NC2CCCc3ccccc32)c2ccccc2c1=O (stereo not given)
active: potentiation [4] 22% | potentiation [15] 19.5%
inactive: outcome [1] | outcome [2] | outcome [3] | outcome [5] | outcome [6] | outcome [7] | outcome [8] | outcome [9] | outcome [10] | outcome [11] | outcome [12] | outcome [13] | outcome [14] | outcome [16] | outcome [17]

CCOCCCNCc1ccc(OCc2ccccc2Cl)cc1
inactive: outcome [1] | outcome [2] | outcome [3] | outcome [4] | outcome [5] | outcome [6] | outcome [7] | outcome [8] | outcome [9] | outcome [10] | outcome [11] | outcome [12] | outcome [13] | outcome [14] | outcome [15] | outcome [16] | outcome [17]

CCCCCCc1cc2cc(-c3nnc(-c4ccccc4O)o3)c(=O)oc2cc1O
inactive: outcome [1] | outcome [2] | outcome [3] | outcome [5] | outcome [6] | outcome [7] | outcome [8] | outcome [9] | outcome [10] | outcome [11] | outcome [12] | outcome [13] | outcome [14] | outcome [16]
active: potentiation [4] 15% | potentiation [15] 35.3% | activation [17] 1460%

N=c1c(C(=O)NCc2ccc(F)cc2)cc2c(=O)n3ccccc3nc2n1Cc1ccco1
inactive: outcome [1] | outcome [2] | outcome [3] | outcome [5] | outcome [6] | outcome [7] | outcome [8] | outcome [9] | outcome [10] | outcome [11] | outcome [12] | outcome [13] | outcome [14] | outcome [15] | outcome [16] | outcome [17]
active: potentiation [4] 17%

COc1ccc(NS(=O)(=O)c2cccc(C(=O)N3CCN(Cc4cc(OC)ccc4OC)CC3)c2)cc1
inactive: outcome [1] | outcome [2] | outcome [3] | outcome [4] | outcome [5] | outcome [6] | outcome [7] | outcome [8] | outcome [9] | outcome [10] | outcome [11] | outcome [12] | outcome [13] | outcome [14] | outcome [15] | outcome [16] | outcome [17]

CCCCNc1c(-c2ccc(SC(C)CC)c(OC)c2)nc2ccc(C)cn12 (stereo not given)
inactive: outcome [1] | outcome [2] | outcome [3] | outcome [4] | outcome [5] | outcome [6] | outcome [7] | outcome [8] | outcome [9] | outcome [10] | outcome [11] | outcome [12] | outcome [13] | outcome [14] | outcome [15] | outcome [16] | outcome [17]

O=S(=O)(c1ccccc1Cl)N1CCC(Cc2ccccc2)CC1
active: potentiation [4] 16% | potentiation [15] 6.72%
inactive: outcome [1] | outcome [2] | outcome [3] | outcome [5] | outcome [6] | outcome [7] | outcome [8] | outcome [9] | outcome [10] | outcome [11] | outcome [12] | outcome [13] | outcome [14] | outcome [16] | outcome [17]

C=C(C)COc1ccc(-c2[nH]ncc2Oc2ccc(OC)cc2)c(O)c1
inactive: outcome [1] | outcome [2] | outcome [3] | outcome [4] | outcome [5] | outcome [6] | outcome [7] | outcome [8] | outcome [9] | outcome [10] | outcome [11] | outcome [12] | outcome [13] | outcome [14] | outcome [15] | outcome [16] | outcome [17]

CC(=O)OCC1O[C@@H](O[C@@H]2C[C@H]3C(C)(C)[C@H](OC(C)=O)CC[C@]3(C)[C@H]3CC[C@]45C[C@]4(CC[C@H]5[C@@H](C)C[C@@H](O)[C@H](O)C(C)(C)O)[C@@]32C)[C@H](O)[C@@H](O)[C@@H]1O (stereo not given in full)
active: activation [1] 173% | activation [16] 28.8%
inactive: outcome [2] | outcome [3] | outcome [4] | outcome [5] | outcome [6] | outcome [7] | outcome [8] | outcome [9] | outcome [10] | outcome [11] | outcome [12] | outcome [13] | outcome [14] | outcome [15] | outcome [17]

O=C(NCC(c1ccco1)N1CCc2ccccc2C1)c1ccc(F)cc1 (stereo not given)
inactive: outcome [1] | outcome [2] | outcome [3] | outcome [4] | outcome [5] | outcome [6] | outcome [7] | outcome [8] | outcome [9] | outcome [10] | outcome [11] | outcome [12] | outcome [13] | outcome [14] | outcome [15] | outcome [16] | outcome [17]

CC(C)CCNC(=O)CCC(=O)NNc1nc2ccccc2c2nc(-c3ccccc3)nn12
inactive: outcome [1] | outcome [2] | outcome [3] | outcome [4] | outcome [5] | outcome [6] | outcome [7] | outcome [8] | outcome [9] | outcome [10] | outcome [11] | outcome [12] | outcome [13] | outcome [14] | outcome [16] | outcome [17]
active: potentiation [15] 70.8%

COc1cc(S(=O)(=O)N2CCC(N3CCCCC3)CC2)ccc1-n1cnnn1
inactive: outcome [1] | outcome [2] | outcome [5] | outcome [6] | outcome [7] | outcome [8] | outcome [9] | outcome [10] | outcome [11] | outcome [12] | outcome [13] | outcome [14] | outcome [16] | outcome [17]
active: potentiation [3] 12% | potentiation [4] 8% | potentiation [15] 13.4%

Cc1nn(-c2ccccc2)c2nc(-c3ccccc3)cc(C(=O)N3CCOCC3)c12
inactive: outcome [1] | outcome [2] | outcome [3] | outcome [5] | outcome [6] | outcome [7] | outcome [8] | outcome [9] | outcome [10] | outcome [11] | outcome [12] | outcome [13] | outcome [14] | outcome [16] | outcome [17]
active: potentiation [4] 15% | potentiation [15] 34.4%
